What all share (experiment): DAPPL (digital affinity profiling via proximity ligation, sequencing); 10 mM Tris-HCl pH 7.5, 50 mM NaCl, 1 mM DTT, 4% glycerol, room temperature, 30 min; GST-TFs on glutathione beads, 16-mer random dsDNA library, 0.1% formaldehyde crosslink after washing; high values mean tight binding
Conditions in all cases: protein: recombinant; tags: N-terminal GST; dsDNA, one strand shown

The target of one test is T1, FLI1 (Homo sapiens, UniProt Q01543 1-452).
T1 sequence: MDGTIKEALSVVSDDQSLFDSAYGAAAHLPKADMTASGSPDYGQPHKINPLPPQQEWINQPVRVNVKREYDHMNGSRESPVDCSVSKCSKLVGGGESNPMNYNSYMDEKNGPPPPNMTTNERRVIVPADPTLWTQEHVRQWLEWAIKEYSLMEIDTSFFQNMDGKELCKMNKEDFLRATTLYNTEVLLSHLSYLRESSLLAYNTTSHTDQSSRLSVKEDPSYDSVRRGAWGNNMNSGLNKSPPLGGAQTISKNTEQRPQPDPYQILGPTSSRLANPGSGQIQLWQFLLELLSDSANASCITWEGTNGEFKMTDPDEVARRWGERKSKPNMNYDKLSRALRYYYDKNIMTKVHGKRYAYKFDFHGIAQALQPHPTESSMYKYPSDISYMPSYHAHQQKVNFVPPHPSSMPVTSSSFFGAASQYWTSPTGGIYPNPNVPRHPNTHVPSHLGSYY
The method in brief:
(§1)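 Pools were built from human transcription factors expressed in yeast as GST fusions, captured on glutathione beads and DNA-barcoded, along with a tag-only sample. Incubation with 200 nmole of a 16-mer random double-stranded DNA library lasted 30 min at room temperature in Tris/NaCl/DTT/glycerol buffer, and was followed by washing, 0.1% formaldehyde crosslinking, proximity ligation, PCR amplification and Illumina NextSeq500 sequencing. Binding signal is the quotient of each hexamer's read frequency for a factor and its frequency for the tag-only sample.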

The target in another test is T2, ELK1 (Homo sapiens, UniProt P19419 1-428).
T2 sequence: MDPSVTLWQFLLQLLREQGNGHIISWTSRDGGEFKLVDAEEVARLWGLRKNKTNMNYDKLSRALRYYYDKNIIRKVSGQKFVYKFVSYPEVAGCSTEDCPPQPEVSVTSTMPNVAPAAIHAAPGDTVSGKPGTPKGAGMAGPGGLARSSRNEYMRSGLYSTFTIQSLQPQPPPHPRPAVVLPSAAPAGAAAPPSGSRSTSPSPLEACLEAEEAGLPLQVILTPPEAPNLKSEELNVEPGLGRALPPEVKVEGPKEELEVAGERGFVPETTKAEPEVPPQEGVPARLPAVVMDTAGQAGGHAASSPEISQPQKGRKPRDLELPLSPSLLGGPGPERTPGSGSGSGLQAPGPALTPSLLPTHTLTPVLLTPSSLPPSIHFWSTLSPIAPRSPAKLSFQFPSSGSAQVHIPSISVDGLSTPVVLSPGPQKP
The method in brief: as §1

For a further test, the target named is T3, GABPA (Homo sapiens, UniProt Q06546 1-454).
T3 sequence: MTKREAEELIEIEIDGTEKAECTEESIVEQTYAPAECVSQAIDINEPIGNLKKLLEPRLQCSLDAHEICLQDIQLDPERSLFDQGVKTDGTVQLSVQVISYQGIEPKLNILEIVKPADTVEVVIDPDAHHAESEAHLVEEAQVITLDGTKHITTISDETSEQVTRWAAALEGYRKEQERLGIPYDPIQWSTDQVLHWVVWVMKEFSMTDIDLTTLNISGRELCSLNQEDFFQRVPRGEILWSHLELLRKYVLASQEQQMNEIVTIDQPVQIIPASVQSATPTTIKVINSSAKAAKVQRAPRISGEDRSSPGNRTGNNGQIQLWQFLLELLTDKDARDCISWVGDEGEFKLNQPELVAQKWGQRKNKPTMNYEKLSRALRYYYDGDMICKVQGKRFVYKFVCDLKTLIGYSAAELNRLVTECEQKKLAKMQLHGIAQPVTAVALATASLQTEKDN
The method in brief: as §1

The target in another test is T4, ERG (Homo sapiens, UniProt P11308 1-479).
T4 sequence: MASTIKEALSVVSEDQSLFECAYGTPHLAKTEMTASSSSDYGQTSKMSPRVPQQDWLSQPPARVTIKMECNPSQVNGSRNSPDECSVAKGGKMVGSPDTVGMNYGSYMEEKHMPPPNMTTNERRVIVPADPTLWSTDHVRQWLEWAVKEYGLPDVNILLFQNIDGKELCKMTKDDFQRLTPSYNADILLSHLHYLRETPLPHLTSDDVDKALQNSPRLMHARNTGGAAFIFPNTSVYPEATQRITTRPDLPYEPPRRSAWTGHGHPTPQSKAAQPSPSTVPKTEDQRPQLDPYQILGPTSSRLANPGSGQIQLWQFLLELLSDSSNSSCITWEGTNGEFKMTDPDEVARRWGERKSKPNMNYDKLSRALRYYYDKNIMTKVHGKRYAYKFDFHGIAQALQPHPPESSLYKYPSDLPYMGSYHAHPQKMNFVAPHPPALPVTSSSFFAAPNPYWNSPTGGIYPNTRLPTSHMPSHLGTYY
The procedure, abridged: as §1

In the next test the target is ELF1 (Homo sapiens, UniProt P32519 1-619). The procedure, abridged:
as §1

A further test addresses T5, EHF (Homo sapiens, UniProt Q9NZC4 1-300).
T5 sequence: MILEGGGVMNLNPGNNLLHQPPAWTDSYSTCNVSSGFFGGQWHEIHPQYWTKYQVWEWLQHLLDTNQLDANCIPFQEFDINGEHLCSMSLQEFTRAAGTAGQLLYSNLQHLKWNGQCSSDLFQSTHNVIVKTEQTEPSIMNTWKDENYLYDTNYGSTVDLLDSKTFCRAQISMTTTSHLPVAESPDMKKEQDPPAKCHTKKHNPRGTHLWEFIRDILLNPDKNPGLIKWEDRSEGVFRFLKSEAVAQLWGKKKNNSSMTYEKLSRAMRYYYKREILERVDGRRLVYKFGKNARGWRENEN
The method in brief: as §1

Another test concerns the target SPI1 (Homo sapiens, UniProt P17947 1-270). The procedure, abridged: as §1
In the next test the target is SPIB (Homo sapiens, UniProt Q01892 1-262). The procedure, abridged: as §1
In another test the target is T6, ELK3 (Homo sapiens, UniProt P41970 1-407).
T6 sequence: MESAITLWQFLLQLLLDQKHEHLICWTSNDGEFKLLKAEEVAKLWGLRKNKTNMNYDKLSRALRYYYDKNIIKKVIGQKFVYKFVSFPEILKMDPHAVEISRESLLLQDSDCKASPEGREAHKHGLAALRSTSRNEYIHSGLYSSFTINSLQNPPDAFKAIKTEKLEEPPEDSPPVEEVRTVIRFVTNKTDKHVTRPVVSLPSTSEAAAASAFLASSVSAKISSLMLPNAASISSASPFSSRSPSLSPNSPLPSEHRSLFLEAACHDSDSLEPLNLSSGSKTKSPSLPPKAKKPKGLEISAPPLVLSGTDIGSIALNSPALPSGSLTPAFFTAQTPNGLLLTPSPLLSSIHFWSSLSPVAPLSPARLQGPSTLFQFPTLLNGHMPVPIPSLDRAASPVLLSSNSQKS
The procedure, abridged:
as §1

The values below come from paper PMC7862700, “An all-to-all approach to the identification of sequence-specific readers for epigenetic DNA modifications on cytosine”.

ELF1, sequence (P32519 whole entry): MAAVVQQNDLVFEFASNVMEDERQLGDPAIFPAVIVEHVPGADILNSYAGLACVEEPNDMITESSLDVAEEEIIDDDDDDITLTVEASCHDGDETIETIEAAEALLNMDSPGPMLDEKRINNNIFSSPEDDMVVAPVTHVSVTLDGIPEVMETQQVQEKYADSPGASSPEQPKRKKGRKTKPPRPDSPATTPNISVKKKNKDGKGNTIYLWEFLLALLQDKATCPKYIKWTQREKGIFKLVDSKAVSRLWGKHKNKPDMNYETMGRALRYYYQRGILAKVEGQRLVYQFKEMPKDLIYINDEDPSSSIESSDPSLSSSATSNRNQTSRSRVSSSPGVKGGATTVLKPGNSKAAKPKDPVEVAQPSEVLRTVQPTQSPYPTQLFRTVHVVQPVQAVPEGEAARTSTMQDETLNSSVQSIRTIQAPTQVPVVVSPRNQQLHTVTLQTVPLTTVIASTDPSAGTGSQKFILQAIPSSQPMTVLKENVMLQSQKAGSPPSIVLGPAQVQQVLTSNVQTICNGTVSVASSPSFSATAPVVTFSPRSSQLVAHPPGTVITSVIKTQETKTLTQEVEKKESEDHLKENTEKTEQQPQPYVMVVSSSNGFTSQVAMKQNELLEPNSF
SPIB, sequence (Q01892 whole entry): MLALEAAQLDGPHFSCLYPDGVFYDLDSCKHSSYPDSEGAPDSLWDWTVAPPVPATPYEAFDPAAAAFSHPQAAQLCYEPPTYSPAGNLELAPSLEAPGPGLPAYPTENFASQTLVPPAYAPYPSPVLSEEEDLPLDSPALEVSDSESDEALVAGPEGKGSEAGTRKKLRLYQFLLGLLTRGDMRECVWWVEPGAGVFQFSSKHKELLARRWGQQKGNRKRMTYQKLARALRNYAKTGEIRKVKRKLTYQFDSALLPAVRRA

On to CGACTA, for which the binding signal is 1.24 fold enrichment (6-mer frequency, TF over GST control) in the test with FLI1; 1.31 fold enrichment (6-mer frequency, TF over GST control) with ELK1; 1.5 fold enrichment (6-mer frequency, TF over GST control) with GABPA; 1.28 fold enrichment (6-mer frequency, TF over GST control) in the test with ERG; 1.31 fold enrichment (6-mer frequency, TF over GST control) with ELF1; 1.31 fold enrichment (6-mer frequency, TF over GST control) in the test with EHF. Besides, the binding signal with SPI1 is 1.29 fold enrichment (6-mer frequency, TF over GST control); in the test with SPIB, 1.32 fold enrichment (6-mer frequency, TF over GST control); with ELK3, 1.3 fold enrichment (6-mer frequency, TF over GST control).
Take TACGCA: the binding signal is 1.18 fold enrichment (6-mer frequency, TF over GST control) with FLI1; 1.2 fold enrichment (6-mer frequency, TF over GST control) with ELK1; 1.11 fold enrichment (6-mer frequency, TF over GST control) with GABPA; 1.15 fold enrichment (6-mer frequency, TF over GST control) with ERG; 1.2 fold enrichment (6-mer frequency, TF over GST control) with ELF1; 1.26 fold enrichment (6-mer frequency, TF over GST control) with EHF. For the same sequence, the binding signal with SPI1 is 1.12 fold enrichment (6-mer frequency, TF over GST control); with SPIB, 1.1 fold enrichment (6-mer frequency, TF over GST control); with ELK3, 1.25 fold enrichment (6-mer frequency, TF over GST control).
Turning to CCCCCA, the binding signal was 1.23 fold enrichment (6-mer frequency, TF over GST control) with FLI1; 1.18 fold enrichment (6-mer frequency, TF over GST control) with ELK1; 1.23 fold enrichment (6-mer frequency, TF over GST control) in the test with GABPA; 1.17 fold enrichment (6-mer frequency, TF over GST control) with ERG; 1.2 fold enrichment (6-mer frequency, TF over GST control) with ELF1; 1.27 fold enrichment (6-mer frequency, TF over GST control) with EHF. Further, the binding signal with SPI1 was 1.23 fold enrichment (6-mer frequency, TF over GST control); with SPIB it was 1.27 fold enrichment (6-mer frequency, TF over GST control); in the test with ELK3, 1.06 fold enrichment (6-mer frequency, TF over GST control).
Turning to TCTCAT, the binding signal with FLI1 was 1.3 fold enrichment (6-mer frequency, TF over GST control); with ELK1, 1.36 fold enrichment (6-mer frequency, TF over GST control); in the test with GABPA, 1.34 fold enrichment (6-mer frequency, TF over GST control); with ERG it was 1.2 fold enrichment (6-mer frequency, TF over GST control); in the test with ELF1, 1.36 fold enrichment (6-mer frequency, TF over GST control); with EHF, 1.31 fold enrichment (6-mer frequency, TF over GST control). The binding signal with SPI1 is 1.37 fold enrichment (6-mer frequency, TF over GST control); with SPIB it was 1.33 fold enrichment (6-mer frequency, TF over GST control); with ELK3 it was 1.29 fold enrichment (6-mer frequency, TF over GST control).
In the case of ATGTGT, the binding signal is 1.04 fold enrichment (6-mer frequency, TF over GST control) in the test with FLI1; 1.11 fold enrichment (6-mer frequency, TF over GST control) with ELK1; 1.06 fold enrichment (6-mer frequency, TF over GST control) in the test with GABPA; 1.03 fold enrichment (6-mer frequency, TF over GST control) in the test with ERG; 1.03 fold enrichment (6-mer frequency, TF over GST control) in the test with ELF1; 1.08 fold enrichment (6-mer frequency, TF over GST control) in the test with EHF. The binding signal with SPI1 is 1.08 fold enrichment (6-mer frequency, TF over GST control); in the test with SPIB, 1.11 fold enrichment (6-mer frequency, TF over GST control); in the test with ELK3 it was 1.06 fold enrichment (6-mer frequency, TF over GST control).
In the case of TTCTAA, the binding signal was 1.28 fold enrichment (6-mer frequency, TF over GST control) with FLI1; 1.23 fold enrichment (6-mer frequency, TF over GST control) in the test with ELK1; 1.2 fold enrichment (6-mer frequency, TF over GST control) with GABPA; 1.25 fold enrichment (6-mer frequency, TF over GST control) with ERG; 1.23 fold enrichment (6-mer frequency, TF over GST control) with ELF1; 1.22 fold enrichment (6-mer frequency, TF over GST control) with EHF. In addition, the binding signal is 1.14 fold enrichment (6-mer frequency, TF over GST control) with SPI1; 1.17 fold enrichment (6-mer frequency, TF over GST control) in the test with SPIB; 1.08 fold enrichment (6-mer frequency, TF over GST control) with ELK3.
As to GCAACT, the binding signal was 1.22 fold enrichment (6-mer frequency, TF over GST control) in the test with FLI1; 1.19 fold enrichment (6-mer frequency, TF over GST control) in the test with ELK1; 1.19 fold enrichment (6-mer frequency, TF over GST control) with GABPA; 1.33 fold enrichment (6-mer frequency, TF over GST control) in the test with ERG; 1.29 fold enrichment (6-mer frequency, TF over GST control) with ELF1; 1.2 fold enrichment (6-mer frequency, TF over GST control) in the test with EHF. The binding signal is 1.23 fold enrichment (6-mer frequency, TF over GST control) in the test with SPI1; 1.22 fold enrichment (6-mer frequency, TF over GST control) with SPIB; 1.14 fold enrichment (6-mer frequency, TF over GST control) with ELK3.
For TACTCG, the binding signal with FLI1 was 1.33 fold enrichment (6-mer frequency, TF over GST control); with ELK1 it was 1.29 fold enrichment (6-mer frequency, TF over GST control); in the test with GABPA, 1.34 fold enrichment (6-mer frequency, TF over GST control); in the test with ERG it was 1.14 fold enrichment (6-mer frequency, TF over GST control); with ELF1, 1.34 fold enrichment (6-mer frequency, TF over GST control); in the test with EHF, 1.16 fold enrichment (6-mer frequency, TF over GST control). Besides, the binding signal with SPI1 is 1.22 fold enrichment (6-mer frequency, TF over GST control); with SPIB it was 1.18 fold enrichment (6-mer frequency, TF over GST control); with ELK3, 1.22 fold enrichment (6-mer frequency, TF over GST control).
